Assay results reported in PubChem BioAssay AID602261 (Sanford-Burnham Center for Chemical Genomics, 2012).
The whole screen tested about 360,000 compounds, of which about 2,400 (0.67%) were called active. Only a selection was taken, and actives are over-represented in it overall. A number with no mark means an inactive call.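 The calls were made as follows: active = compounds whose normalised, plate-corrected inhibition of enzyme fluorescence in the single-dose primary screen is 50% or more; inactive = the rest.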

The molecules below were run against Fatty acid synthase (Homo sapiens) (UniProt P49327) (assay: FAS thioesterase domain inhibitors, primary screen, biochemical, fluorescence intensity, uHTS (AID 602261;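 also: 0% = DMSO with enzyme and 100% = substrate without enzyme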)). Details: recombinant FAS-TE, OMFH fluorogenic substrate, fluorescence endpoint; at 15 µM; stronger effect = higher value.
Fatty acid synthase (Homo sapiens), sequence (P49327 whole entry, looked up, the tested form may be a part): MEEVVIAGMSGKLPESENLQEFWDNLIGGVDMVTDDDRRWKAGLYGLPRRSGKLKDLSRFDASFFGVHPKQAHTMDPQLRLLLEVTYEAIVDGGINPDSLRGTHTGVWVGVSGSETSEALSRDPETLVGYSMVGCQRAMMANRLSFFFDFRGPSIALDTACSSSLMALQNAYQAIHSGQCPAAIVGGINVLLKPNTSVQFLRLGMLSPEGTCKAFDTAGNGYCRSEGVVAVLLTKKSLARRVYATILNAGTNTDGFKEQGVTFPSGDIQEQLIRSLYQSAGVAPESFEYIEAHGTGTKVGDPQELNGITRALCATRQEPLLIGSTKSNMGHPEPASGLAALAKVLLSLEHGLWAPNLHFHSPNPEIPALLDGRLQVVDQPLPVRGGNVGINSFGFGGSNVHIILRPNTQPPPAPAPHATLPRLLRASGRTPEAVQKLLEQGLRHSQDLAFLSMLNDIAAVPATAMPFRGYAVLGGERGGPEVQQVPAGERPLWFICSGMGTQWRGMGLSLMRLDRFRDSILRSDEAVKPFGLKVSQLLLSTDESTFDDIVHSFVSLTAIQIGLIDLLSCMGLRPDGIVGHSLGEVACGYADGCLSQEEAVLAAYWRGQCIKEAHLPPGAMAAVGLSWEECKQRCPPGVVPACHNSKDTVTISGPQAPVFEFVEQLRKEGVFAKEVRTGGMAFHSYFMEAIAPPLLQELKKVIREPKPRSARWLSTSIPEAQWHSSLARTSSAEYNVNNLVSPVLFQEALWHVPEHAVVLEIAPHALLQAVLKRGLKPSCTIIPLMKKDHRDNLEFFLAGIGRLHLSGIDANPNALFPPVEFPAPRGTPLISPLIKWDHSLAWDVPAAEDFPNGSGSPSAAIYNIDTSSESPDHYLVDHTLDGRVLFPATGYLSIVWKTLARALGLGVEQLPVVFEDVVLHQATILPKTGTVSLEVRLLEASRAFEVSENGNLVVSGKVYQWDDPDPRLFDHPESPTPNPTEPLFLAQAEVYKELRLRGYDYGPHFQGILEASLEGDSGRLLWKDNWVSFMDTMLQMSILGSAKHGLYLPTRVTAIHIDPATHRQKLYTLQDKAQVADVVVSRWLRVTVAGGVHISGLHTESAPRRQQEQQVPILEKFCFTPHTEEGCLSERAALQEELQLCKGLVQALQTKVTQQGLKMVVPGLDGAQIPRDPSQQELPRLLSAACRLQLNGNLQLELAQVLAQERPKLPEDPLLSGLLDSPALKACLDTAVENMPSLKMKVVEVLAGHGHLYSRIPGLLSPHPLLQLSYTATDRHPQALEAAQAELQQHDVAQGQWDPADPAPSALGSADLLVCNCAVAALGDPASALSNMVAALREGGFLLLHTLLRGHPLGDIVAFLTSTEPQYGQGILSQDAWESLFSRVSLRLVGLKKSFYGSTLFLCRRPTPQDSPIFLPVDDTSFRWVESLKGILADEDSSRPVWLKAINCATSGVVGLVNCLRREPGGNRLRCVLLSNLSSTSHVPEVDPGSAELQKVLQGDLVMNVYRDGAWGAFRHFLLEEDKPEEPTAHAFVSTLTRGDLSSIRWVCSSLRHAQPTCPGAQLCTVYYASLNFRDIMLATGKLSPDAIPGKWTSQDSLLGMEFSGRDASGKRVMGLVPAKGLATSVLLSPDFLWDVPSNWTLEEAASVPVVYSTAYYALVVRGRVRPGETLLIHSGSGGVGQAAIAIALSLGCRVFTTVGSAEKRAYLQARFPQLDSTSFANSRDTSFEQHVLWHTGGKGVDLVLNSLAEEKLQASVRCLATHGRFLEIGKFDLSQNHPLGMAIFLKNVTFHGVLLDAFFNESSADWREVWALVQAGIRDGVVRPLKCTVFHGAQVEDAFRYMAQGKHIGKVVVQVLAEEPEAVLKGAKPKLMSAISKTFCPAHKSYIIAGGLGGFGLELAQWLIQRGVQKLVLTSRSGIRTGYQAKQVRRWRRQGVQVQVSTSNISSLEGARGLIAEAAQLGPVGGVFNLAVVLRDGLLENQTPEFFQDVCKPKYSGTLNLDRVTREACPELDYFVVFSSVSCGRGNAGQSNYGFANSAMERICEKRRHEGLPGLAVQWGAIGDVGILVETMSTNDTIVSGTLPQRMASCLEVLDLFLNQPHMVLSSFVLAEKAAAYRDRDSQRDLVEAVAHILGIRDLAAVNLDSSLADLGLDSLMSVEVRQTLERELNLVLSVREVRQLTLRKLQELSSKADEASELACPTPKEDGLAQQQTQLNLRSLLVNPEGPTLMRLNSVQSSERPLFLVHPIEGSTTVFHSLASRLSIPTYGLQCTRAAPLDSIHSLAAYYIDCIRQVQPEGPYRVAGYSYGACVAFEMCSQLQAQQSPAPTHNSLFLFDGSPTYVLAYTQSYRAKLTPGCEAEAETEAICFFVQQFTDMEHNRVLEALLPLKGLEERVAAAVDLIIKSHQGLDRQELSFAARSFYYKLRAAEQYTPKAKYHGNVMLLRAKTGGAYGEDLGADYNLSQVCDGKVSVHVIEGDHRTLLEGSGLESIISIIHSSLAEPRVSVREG
`CC(C)Oc1cccc(C(=O)C2CCCN(C3CCOCC3)C2)c1` (stereo not given) gave an inhibition of -0.1%.
`CCCCCCCCCCCCn1ccc(=N)cc1` gave an inhibition of -0.8%.
For `COC(=O)C1=C(c2ccc3ccccc3c2)C[C@@H]2CC[C@H]1N2C(=O)NCCO`, the inhibition was -1.8%.
For `CC(=O)c1ccc(OC(NC(=O)Cc2ccccc2)C(Cl)(Cl)Cl)cc1` (stereo not given), the inhibition was 11.2%.
Work on `COc1ccc2c(c1O)-c1cccc3c1[C@@H](C2)N(C)CC3` yielded an inhibition of -2.4%.
Molecule `O=c1[nH]c2ccccc2n1C1CCN(C(c2ccnc3ccccc23)c2nnnn2Cc2ccccc2)CC1` (stereo not given) has an inhibition of 5.1%.
With `CCOC(=O)[C@]12Cc3cc(OC)ccc3[C@H]1N(C(C)C)C(=O)c1ccccc12` the inhibition was 36.7%.
With `COc1cccc(C(c2nnnn2-c2ccc3c(c2)OCCO3)N2CCC3(CC2)C(=O)NCN3c2ccccc2)c1OC` (stereo not given) the inhibition was 62% (active).
With `c1cncc(CNCCc2c[nH]c3ccccc23)c1` the inhibition was 5.2%.
Work on `CCOc1ccc(CN(CCCl)CCCl)cc1C(=O)OC` yielded an inhibition of -5.1%.
Work on `Cc1ccc(-c2cc(C(=O)N3CCC4(CC3)OCCO4)no2)cc1` yielded an inhibition of 1.5%.
Work on `CCOC(=O)C(O)(c1ccc(N=Cc2ccccc2O)c(C)c1)C(F)(F)F` (stereo not given) yielded an inhibition of -4.3%.
In the case of `COc1ccc(-n2nnnc2C(c2cccc3ccccc23)N2CCC(n3c(=O)[nH]c4ccccc43)CC2)cc1` (stereo not given), the inhibition is reported as 87.1% (active).
For `O=c1[nH]c2ccccc2n1C1CCN(C(c2ccccc2)c2nnnn2Cc2ccccc2)CC1` (stereo not given), the inhibition was 18.3%.
`O=C1C2(Cl)C3(Cl)C4(Cl)C(Cl)(Cl)C5(Cl)C3(Cl)C1(Cl)C5(Cl)C24Cl` (stereo not given) was tested, and the inhibition was 72.1% (active).
Work on `O=C(NC1CCCCC1)N1Cc2cc(N3CCCCC3)ccc2-n2nncc2C1` yielded an inhibition of -2.8%.
`O=C1NCN(c2ccccc2)C12CCN(C(c1cccs1)c1nnnn1C1CCCCC1)CC2` (stereo not given) was tested, and the inhibition was 14.5%.
`CCOC(=O)[C@]12Cc3ccccc3[C@H]1N(C1CCCCC1)C(=O)c1cc(OC)ccc12` was tested, and the inhibition was 67.5% (active).
`O=C(O)CCn1cc(C=C2C(=O)NC(=S)NC2=O)c(-c2cccc(Br)c2)n1` was tested, and the inhibition was -3.4%.
Work on `CN(C)CC1CCCCC1OC(=O)c1ccc(Cl)c(Cl)c1` (stereo not given) yielded an inhibition of -3.1%.
